Source: PubChem BioAssay (NCI)
This is part of a sample that, as a whole, favours compounds with a hit. Of some 83,000 tested, about 20% had one in any assay.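 How to read the values: 0–100, growth inhibition (40 = 60% inhibited); 0, no net growth; -100 to 0, cell death (-40 = 40% of starting cells died; -100 = all dead).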 Unmarked numbers belong to inactive results. The source made the active and inactive calls. How the source made its calls: active means growth percent below 10; inactive means the rest.

Assays:
Experiment in all cases: NCI-60 one-dose screen, 48 h (100 = growth as untreated, 0 = no growth, -100 = all killed)
[1] = system: EKVX NSCLC; settings: 10 µM unless noted
[2] = system: SN12C renal; settings: 10 µM unless noted
[3] = system: UO-31 renal; settings: 10 µM unless noted
[4] = system: TK-10 renal; settings: 10 µM unless noted
[5] = system: ACHN renal; settings: 10 µM unless noted
[6] = system: CAKI-1 renal; settings: 10 µM
[7] = system: CCRF-CEM leukemia; settings: 10 µM unless noted
[8] = system: MOLT-4 leukemia; settings: 10 µM unless noted
[9] = system: SR leukemia; settings: 10 µM unless noted
[10] = system: RPMI-8226 leukemia; settings: 10 µM unless noted
[11] = system: OVCAR-8 ovarian; settings: 10 µM unless noted
[12] = system: OVCAR-5 ovarian; settings: 10 µM unless noted
[13] = system: OVCAR-4 ovarian; settings: 10 µM unless noted
[14] = system: SK-OV-3 ovarian; settings: 10 µM unless noted
[15] = system: IGROV1 ovarian; settings: 10 µM unless noted
[16] = system: HS 578T breast; settings: 10 µM unless noted
[17] = system: NCI/ADR-RES ovarian; settings: 10 µM unless noted
[18] = system: A498 renal; settings: 10 µM unless noted

Row | SMILES | growth [1] | growth [2] | growth [3] | growth [4] | growth [5] | growth [6] | growth [7] | growth [8] [%] | growth [9] | growth [10] | growth [11] | growth [12] | growth [13] | growth [14] [%] | growth [15] | growth [16] | growth [17] | growth [18]
1 | CCc1ccc(NC(=O)N[C@@H](Cc2cccc(F)c2)C(=O)N[C@@H]2C(=O)N3CCC[C@H]3C(=O)N3CCCC[C@H]3C(=O)N[C@@H](C)C(=O)N3C[C@H](C)C[C@H]3C(=O)O[C@H]2C)c(F)c1 | 31.1% | 21% | 26.3% | 50.3% | 27.4% | 17.8% | 33.9% | 32 | 21.2% | 12.3% | 23.1% | 23.9% | 23.9% | 24.9 | 35.9% | 26.3% | 18.4% | –
2 | COc1ccc(-c2nc3cc(Cl)c(Cl)cc3n2CC(=O)N=Nc2c(O)[nH]c3ccc(Br)cc23)cc1 | 4.81% (active) | -20.1% (active) | -34.9% (active) | 6.26% (active) | -83% (active) | -76.8% (active) | 39% | 36.4 | 36.4% | 31.8% | 12% | -5.99% (active) | -43.9% (active) | 13.5 | -37.9% (active) | -8.55% (active) | -1.87% (active) | –
3 | CCc1ccc(NC(=O)N[C@@H](Cc2cc(F)cc(F)c2)C(=O)N[C@@H]2C(=O)N3CCC[C@H]3C(=O)N3CCO[C@H](C)[C@H]3C(=O)N[C@@H](CO)C(=O)N3C[C@H](C)C[C@H]3C(=O)O[C@H]2C)c(F)c1 | 28.4% | 22.5% | 36.4% | 55.9% | 34.7% | 20.3% | 35% | 43.3 | 32% | 17% | 22.9% | 35.9% | 22.9% | 26.3 | 39.5% | 35.8% | 70% | –
4 | Cc1cc(=O)n2nc(-c3c[nH]c4ccccc34)sc2n1 | 95.3% | 94.5% | 82.1% | 128% | 96.1% | 99.8% | 115% | – | – | 128% | – | 101% | 104% | 103 | 89.9% | 96.4% | 98% | 95.1%
5 | C[C@@H]1C[C@H]2C(=O)OCC(NC(=O)[C@H](Cc3cc(F)cc(F)c3)NC(=O)Nc3ccc(Cl)cc3F)C(=O)N3CCC[C@H]3C(=O)N3CCCC[C@H]3C(=O)N[C@@H](C)C(=O)N2C1 (some centres not stated) | 27.7% | 18.2% | 30% | 52.8% | 26% | 21.5% | 31.3% | 33.2 | 21.8% | 12.8% | 20% | 31.9% | 23.6% | 27.5 | 40.5% | 32.7% | 24% | –
6 | COc1ccc([C@H]2[C@H](O)C(=O)N2c2cc(OC)c(OC)c(OC)c2)cc1O | 51.2% | 24.6% | 32.6% | 81.1% | 28.1% | 28.9% | 16.1% | – | – | 16.5% | -11.5% (active) | 30.1% | – | 21.4 | 26.7% | 5.02% (active) | 18.6% | -16% (active)
7 | O=C1Nc2ccc(Cl)cc2/C1=C/c1ccc(OCc2ccc(F)cc2)cc1 | 90.9% | 93.9% | 86.4% | 99% | 103% | 74.6% | -53.8% (active) | 93.4 | 101% | 69.8% | 98.5% | 94% | 97.5% | 101 | 100% | 101% | 80.5% | –
8 | c1cncc(-c2cn3nc(-c4c[nH]c5ccccc45)sc3n2)c1 | 72.5% | 61.5% | 44.6% | 94.4% | 72.3% | 51.7% | 54.1% | – | – | 63.1% | – | 43.4% | 83.3% | 86.2 | 59.8% | 57.8% | 18.3% | 47.9%
9 | COc1cc2c3c(n(CCCNC4CCCCC4)c(=O)c2cc1OC)-c1cc2c(cc1C3=O)OCO2 | -65.3% (active) | -70.3% (active) | 84.5% | -95% (active) | -6.15% (active) | 73.9% | – | – | – | -46.5% (active) | -66.8% (active) | -86.4% (active) | 93.2% | 104 | -30.9% (active) | 90.5% | -22.9% (active) | 86.2%
10 | CCc1ccc(NC(=O)N[C@@H](Cc2cccc(F)c2)C(=O)N[C@@H]2C(=O)N3CCC[C@H]3C(=O)N3CCCC[C@H]3C(=O)N[C@@H](CO)C(=O)N3C[C@H](C)C[C@H]3C(=O)O[C@H]2C)c(F)c1 | 34% | 20.3% | 29.4% | 61.1% | 32.2% | 17.5% | 37.7% | 39.3 | 31.4% | 20.3% | 20.9% | 36.4% | 24.6% | 21.8 | 39.5% | 35.5% | 60.6% | –
11 | CC(=O)Oc1ccc(CCN2C(=O)CSC2=S)cc1 | 97.3% | 69% | 76.8% | 57.9% | 93.6% | 81.6% | 57.9% | 88.2 | 68.9% | 37.6% | 103% | 97.9% | 93.8% | 113 | 103% | 100% | 96.4% | –
12 | Cc1ccc(/C=C/c2nn3c(-c4ccco4)nnc3s2)cc1 | 108% | 107% | 85.6% | 87.9% | 99.9% | 86.8% | – | – | 77.3% | 95.4% | 100% | 100% | 102% | 115 | 107% | 116% | 104% | 89%
13 | C(=C(\C1=NCCN1)n1cnc2ccccc21)/c1cccc2ccccc12 | 87.2% | 85.4% | 62.2% | 90.9% | 87.2% | 68.7% | 91.1% | 93.2 | 84.7% | 87.2% | 95.8% | 81.4% | 93.3% | 89 | 89.7% | 92.9% | 96.8% | –
14 | COC(=O)c1nc(-c2ccc(C)cc2)oc1S(=O)(=O)N1CCN(c2oc(-c3ccccc3)nc2C#N)CC1 | 106% | 100% | 94% | 111% | 100% | 97.4% | 39.8% | – | – | 97.7% | 102% | 108% | – | 119 | 106% | 108% | 103% | –
15 | N#C/C(=C\c1ccc(N2CCCCC2)cc1)C(=O)Nc1sc2c(c1C#N)CCC2 | 98.4% | 88.9% | 91.2% | 108% | 72.5% | – | -4.06% (active) | 104 | 97.6% | 69.3% | – | 93.7% | 84.5% | 96.6 | 102% | 99.3% | 95.7% | –
16 | CS(=O)c1nccc(-c2c(-c3ccc(F)c(OCCc4ccccc4)c3)nc3sccn23)n1 (configuration not stated) | 99.9% | 93.7% | 52.7% | 105% | 72.8% | – | – | – | – | 55.8% | 93% | 111% | 102% | 102 | 17.7% | 99.8% | 108% | 92.6%
17 | COc1ccc(C2C(C#N)=C(N)Oc3c2sc2ccc(C)cc32)cc1 (configuration not stated) | 53.4% | 34.9% | 41.7% | 81.4% | 44.9% | 32.1% | 26.4% | 45 | 25.7% | 36.5% | 56% | 51.4% | 63% | 41.2 | 39.8% | 3.28% (active) | 23.6% | –
18 | COc1cc(OC)c(S(N)(=O)=O)cc1C(=O)/C=C/c1ccccc1 | 77.2% | 11.3% | 33.8% | 19.9% | 27.7% | 30.2% | 15.1% | 29.2 | 8.18% (active) | 18.5% | – | 27.1% | 77.7% | 81.1 | – | 26.5% | 48.3% | –
